Among the data in PubChem BioAssay are differentiation response values, retold here.

Each structure is given as a SMILES string. “And” between values parts separate entries of the source, which are not always exact repeats. Equal values may be shown once. A number with no mark means an inactive call.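 How the source made its calls: active means differentiation response of at least 50%, scaled between solvent and reference control, from cells with both markers; inactive means the rest.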

The assay can be described thus: AML differentiation inducers, ER-HoxA9 marrow cells – cell-based, GFP/MAC1 double positive, flow cytometry, validation set, primary screen (AID 588685).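 Further: compound exposure lasts four days before antibody staining and flow analysis; 0% = DMSO wells and 100% = 5 µM fulvestrant positive control.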 The note with it: stronger effect = higher value. A general note: In flow cytometry, cells or beads pass a laser one at a time.
For the molecule `CN1C[C@H](CNC(=O)OCc2ccccc2)C[C@@H]2c3cccc4c3c(cn4C)C[C@H]21`, the differentiation response was -6.96%. The value for `C[N+]1(C)C2CCC1CC(OC(=O)C(CO)c1ccccc1)C2` (stereo not given) was -6.6%. The value for `CCC1(c2ccccc2)C(=O)N(COC)C(=O)N(COC)C1=O` was 3.88%. The value for `CCn1c(O)c(C(=O)CC2NCCc3ccccc32)c(=O)n(CC)c1=S` (stereo not given) was -15.2%. Turning to `NC(=O)CN1CCCC1=O`, the differentiation response is -1.64%.

Regarding `Cc1ccsc1C(=O)C1CCCN(Cc2cc3ccccc3o2)C1` (stereo not given), the differentiation response was -4.64%. The value for `CN1C2CCC1CC(OC(=O)c1ccc(Cl)cc1)C2` (stereo not given) was -13.6%; that for `Cn1c(O)c(C=NCCc2c[nH]c3ccccc23)c(=O)n(C)c1=O` was -23.2%. To `CC12CN3CC(C)(CN(C1)C3c1cccs1)C2=O` (stereo not given) belongs -7.57%; to `[N-]=[N+]=CC(=O)OC[C@H](N)C(=O)O`, 0.92%.

With `COP(=O)(OC)C(O)C(Cl)(Cl)Cl` (stereo not given), the differentiation response is 12.9%. To `CC(C)[N+](C)(CCC(C(N)=O)(c1ccccc1)c1ccccc1)C(C)C` belongs -8.96%; to `C[C@@]1(CO)[C@H](O)CC[C@@]2(C)[C@H]1CC[C@H]1C[C@@H]3C[C@@]12CC[C@]3(O)CO`, -1.65%. For the molecule `O=C1CCCC2=C1C(c1cccnc1)Nc1ccccc1N2` (stereo not given), the differentiation response is -4.64%.

Regarding `O=c1[nH]c(=S)n(-c2ccccc2)c(O)c1/C=N/N1CCCCC1c1cccnc1` (stereo not given), the differentiation response is 4.15%. To `Clc1ccc(C2NCCc3[nH]cnc32)cc1` (stereo not given) belongs -5.62%; to `Cc1ccc(-n2c(C)cc(/C=C3/C(=O)NC(=O)N(C)C3=O)c2C)cc1`, -14.8%. For the molecule `C[N+]1(C)CCc2cc3c(cc2[C@H]1[C@@H]1OC(=O)c2c1ccc1c2OCO1)OCO3`, the differentiation response was -10.4% and 1.22%. To `COc1ccc(NC2=NCC(C)S2)cc1` (stereo not given) belongs -3.11%; to `CC12CN3CC(C)(CN(C1)C3c1cccs1)C2O` (stereo not given), 0.24%; to `O=C1NCCN2CCCC12` (stereo not given), -11.9%. To `NNC(=O)c1ccc(Cl)cc1` belongs 2.74%; to `CN1CCN(C(=O)OC2c3nccnc3C(=O)N2c2ccc(Cl)cn2)CC1` (stereo not given), -13.6%.

Take `O=c1[nH]c2ccccc2n1C1CCN(CCCC(c2ccc(F)cc2)c2ccc(F)cc2)CC1`: the differentiation response was 13.7%. To `O=C1NC(=O)C2(Cc3ccccc3N3CCCC32)C(=O)N1c1ccc(Cl)cc1` (stereo not given) belongs 1.22%. The value for `CC1CCC[C@H](O)CCCCCc2cc(O)cc(O)c2C(=O)O1` (stereo not given in full) was -4.57%; that for `O=c1cccc2n1C[C@H]1C[C@@H]2CN2CCCC[C@@H]12` was -24.8%; that for `CC(=O)OC1C2CCC1C(N1CCCC1)CC2` (stereo not given) was -12.9%.

On to `CCOc1ccc(C2C(C#N)=C(N)Oc3c2c(=O)oc2ccccc32)cc1` (stereo not given), for which the differentiation response is -23.2%. To `COc1cc2c3cc1Oc1cc(ccc1O)C[C@@H]1c4c(cc(OC)c(O)c4Oc4ccc(cc4)C[C@H]3N(C)CC2)CCN1C` belongs -3.28%. Regarding `CN1CC[C@@]23CCCC[C@@H]2[C@@H]1Cc1ccc(O)cc13`, the differentiation response was 3.18%.

For `O=c1c2ccccc2[se]n1-c1ccccc1`, the differentiation response is 0.41%.

As for `CC[N+]1(C)CCCC(OC(=O)C(O)(c2ccccc2)c2ccccc2)C1` (stereo not given), the differentiation response was -5.97%. The value for `C[C@]12CCC(=O)C=C1CCC1C2CC[C@@]2(C)C1CC[C@@]2(O)CC#N` (stereo not given in full) was 11%. To `C[C@H]1CC[C@@]2(C)[C@@H](CC[C@@H]3[C@@H]2CC[C@]2(C)[C@@H](O)CC[C@@H]32)C1` belongs -8.8%.

For the molecule `C[C@H]1OC[C@@H](C[N+](C)(C)C)O1`, the differentiation response was -10.4%.

For `CC(C)(C)C(O)C(Oc1ccc(Cl)cc1)n1cncn1` (stereo not given), the differentiation response was 6.83%. To `C[C@@H]1O[C@@H](O[C@H]2C[C@@H](O)[C@]3(CO)[C@H]4[C@H](O)C[C@]5(C)[C@@H](C6COC(=O)C6)CC[C@]5(O)[C@@H]4CC[C@]3(O)C2)[C@H](O)[C@H](O)[C@H]1O` (stereo not given in full) belongs -4%.

With `CC(=O)c1ccc(-c2ccccc2)cc1`, the differentiation response is 4.91%. The value for `CCOC(=O)c1cc2c(cn1)[nH]c1ccccc12` was -1.65%.
